Results taken from PubChem BioAssay AID743262 (National Center for Advancing Translational Sciences (NCATS), 2014).
About 25 (2%) of roughly 1,300 compounds were called active. Inconclusive results (about 9%) are left out. This is one part of a sample in which actives are shown more often than they occur. Unmarked numbers belong to inactive results. Calls follow the shape of the dose curve; as a rule, active = well fitted activation curve with a large enough effect; inconclusive = small, poorly fitted or top-dose-only effect; inactive = flat fitted curve, though single readings scatter.

target: Glucagon-like peptide 1 receptor (Homo sapiens) (UniProt P43220); assay: qHTS of GLP-1 Receptor Agonists: Hit Validation; details: HEK293 GLP-1R, cAMP-response luciferase, 4-6 h; series mostly up to 46.1 µM; activation: at the top concentration; as to activation: % of control where 0% means no effect
Sequence (P43220 whole entry, looked up): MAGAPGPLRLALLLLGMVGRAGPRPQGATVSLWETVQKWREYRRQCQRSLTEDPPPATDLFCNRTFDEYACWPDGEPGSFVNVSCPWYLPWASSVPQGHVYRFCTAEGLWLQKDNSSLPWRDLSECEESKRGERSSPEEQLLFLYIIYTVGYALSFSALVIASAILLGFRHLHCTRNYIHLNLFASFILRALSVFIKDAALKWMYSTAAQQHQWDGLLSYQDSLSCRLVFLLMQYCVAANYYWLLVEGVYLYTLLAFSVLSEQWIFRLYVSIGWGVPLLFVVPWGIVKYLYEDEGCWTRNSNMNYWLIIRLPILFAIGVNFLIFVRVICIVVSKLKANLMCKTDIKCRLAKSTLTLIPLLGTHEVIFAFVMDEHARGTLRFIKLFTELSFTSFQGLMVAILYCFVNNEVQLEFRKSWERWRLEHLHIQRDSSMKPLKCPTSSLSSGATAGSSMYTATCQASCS
Text: The overall goal of this project was to develop a novel assay for discovering small molecule ligands for class B1 G protein-coupled receptors (GPCRs). Very few agonists (or inverse agonists) with generally weak activity for this entire group of physiologically important receptors are known to date. To establish proof-of-principle that this critical bottleneck can be overcome with a suitable screening approach, our studies focused on the class B1 receptor for glucagon-like peptide-1 (GLP-1R), a potential therapeutic target for diabetes and neurodegenerative disease. The assay was developed in a "mix and measure" format using a cell-based functional readout. Toward this goal, stably transfected HEK293 cell clones were established that co-express (i) a cAMP-responsive luciferase reporter gene, and (ii) GLP-1Rs that upon ligand interaction either stimulate (agonists) or inhibit (inverse agonists) luciferase activity. In different cell lines to be used for screening, expressed GLP-1Rs are specifically optimized for high sensitivity detection of either weak agonists (hypersensitive receptor) or inverse agonists (constitutively active receptor mutant). In addition, control cell lines were developed that express either the cAMP-responsive reporter gene without recombinant GLP-1Rs (enabling initial exclusion of GLP-1R independent effects of candidate probes), or the reporter gene together with wild type GLP-1Rs (for confirmation of probe activity at this receptor), or the reporter gene in combination with the constitutively active orphan receptor GPR119 (enabling initial exclusion of GLP-1R independent inhibitory effects of candidate inverse agonists). To that end, this assay was optimized for 1536-well format and screened against the MLSMR. NIH Molecular Libraries Probe Production Network [MLPCN] NIH Chemical Genomics Center [NCGC] Grant: NS064851 PI Name: Martin Beinborn, Tufts Medical Center
In a white solid 1536-well plate, 6 uL of cells are dispensed in DMEM without phenol red, 10% Nu serum, and 1% pen-strep medium. The plates are then incubated for 12 hours at 37 deg C at 5% CO2 before 23 nL of compounds are added. After a 4-6 hr incubation at37 deg C and 5% CO2, 3 uL of detection reagent are added and after a 12 min incubation at RT, a luminescent read is obtained on the ViewLux.
Potency is read from the fitted curve at half-maximal effect.

SMILES | Potency | activation [%]
CCOC(=O)/C(C#N)=C/Nc1cc(OC)ccc1OC |  | 2.12
COc1ccc(C(=O)COC(=O)c2cc([N+](=O)[O-])ccc2N2CCOCC2)c(OC)c1 | 20.6 µM (active) | 
CCC(C)Nc1nc(N)c([N+](=O)[O-])c(Nc2ccccc2OC)n1 (stereo not given) |  | 25.2
CCOC(=O)c1cc(NC(=O)c2cccnc2)cc(C(=O)OCC)c1 |  | 0.228
COc1ccc(C2=Nn3c(nnc3C3CCCCC3)SC2)cc1OC | 8.2 µM (active) | 
CN(C)c1ccc(N=Nc2ccccc2C(=O)OCC(=O)Nc2ccccc2C(F)(F)F)cc1 |  | 4.63
COc1cc(SC)ccc1C(=O)OCc1nc2ccsc2c(=O)[nH]1 |  | 3.67
CCOC(=O)C1=C(COC(=O)c2cc(S(=O)(=O)N3CCOCC3)ccc2F)NC(=O)NC1C (stereo not given) |  | 20.7
CCOC(=O)c1cn(-c2ccccc2)nc1-c1ccncc1 |  | 2.6
COc1ccc(S(=O)(=O)N(C)C)cc1NC(=O)c1ccc(OCC(=O)N2CCOCC2)c(OC)c1 |  | 0.301
COCCN(Cc1ccccc1)C(=O)c1cc(-c2ccc(OC)c(OC)c2)nc2ccccc12 |  | 23.1
CSc1nnc(C)c(/C=C/Nc2ccc(F)cc2)n1 |  | 12.1
OC(CNCc1cccc(Br)c1)c1ccccc1 (stereo not given) |  | 11.8
COCCNc1nc(Nc2ccccc2Cl)c2sccc2n1 |  | 7.08
OC1CCCN(c2c3c(nc4cc(-c5cccc(F)c5)nn24)CCCC3)C1 (stereo not given) |  | 14.6
C=CCOc1nc2c(c(=O)n(C)c(=O)n2C)n1Cc1ccccc1Cl |  | 4.97
C/C(=N\Nc1nc2ccccc2[nH]1)c1ccc(C)o1 |  | -0.323
CCN(CC)c1ncnc2c1cnn2Cc1ccc(C)cc1 |  | 17.3
CCn1nc(NC(=O)c2cccnc2)c2cc3ccccc3nc21 | 20.6 µM (active) | 
COc1ccc(-c2cc(NC=O)c3ncc(-c4ccc(C(C)=O)cc4)n3c2)cc1OC |  | 25.4
COc1ccc(CCN(C)C/C=C/c2ccccc2[N+](=O)[O-])cc1OC |  | 4.02
CCCOc1ccc2c(=O)c(-c3cc(C(=O)OC)oc3C)c(C)oc2c1 |  | 0.445
N#C/C(=C\c1ccc(N2CCOCC2)c([N+](=O)[O-])c1)c1nc2ccccc2[nH]1 |  | 4.71
CCOC(=O)CN1C(=O)S/C(=C/c2ccc(OCc3ccc(C(=O)O)cc3)cc2)C1=O |  | -1.18
CCN(CC)CC(=O)Nc1scc2c1c(=O)oc1ccccc12 | 8.2 µM (active) | 
CCN(CC)S(=O)(=O)c1cc(NC(=O)c2ccccc2OCc2c(C)noc2C)ccc1C |  | 1.93
c1cc2c(cc1C1=Nn3c(nnc3C3CCCCC3)SC1)OCO2 |  | 18.3
CCOC(=O)c1c(C)[nH]c(C)c1C(=O)COC(=O)c1sccc1C |  | 0.504

SMILES | Potency | activation [%]
COC(=O)[C@@H]1CCCN1C(=O)c1cc(COc2cccc3cccnc23)on1 |  | -0.35
O=C(OCc1csc(-c2ccccc2)n1)c1ccccc1O |  | 2.2
CC(=O)c1cccc(Nc2nc(=O)c3cccnc3s2)c1 |  | 3.72
CCCn1c2ccc(F)cc2c2nnc(SCCN3CCOCC3)nc21 |  | 10.9
N#Cc1c(NCCCO)nc(-c2ccccc2)c2c1CCCC2 |  | 10.7
CC(=O)Nc1ccc(NC(=O)c2cc(C3CC3)nc3c2cnn3C(C)C)cc1 |  | 2.18
COc1ccc(C2=Nn3c(nnc3-c3ccccc3)SC2)cc1OC |  | 19.1
CCOc1ccc(-c2nnc3n2N=C(c2ccc(OC)cc2)CS3)cc1 |  | 8.96
COC(=O)c1ccc2c(=O)[nH]c(COC(=O)c3[nH]c(C)c(C(C)=O)c3C)nc2c1 |  | -0.418
O=C(NCc1cccs1)c1cccc2c(-c3cccnc3)coc12 | 9.2 µM (active) | 
CCOc1ccc(CCNC(=O)c2ccc3ccccc3n2)cc1OCC |  | 2.41
COc1ccc(OC)c(-c2nnc3n2N=C(c2ccc(OC)c(OC)c2)CS3)c1 | 1.64 µM (active) | 
COc1ccc(NC(=O)c2cccnc2)cc1OCC(C)C |  | 0.0143
OCCNc1nc(-c2ccccc2)c2cc(Cl)ccc2n1 |  | 15.5
O=c1ccc2ccc(OCCOc3cccc(Cl)c3)cc2o1 |  | 6.88
COC(=O)c1sc(NC(=O)CSc2nc3cccnc3n2C2CCCCC2)nc1C |  | 2.81
ClCCn1cnc2c(SCc3ccccc3)ncnc21 |  | 10.5
Nc1nnc(-c2cn(-c3ccccc3)nc2-c2ccccc2)o1 | 5.17 µM (active) | 
Cc1nn(C)cc1CNC(=O)c1cnn2c(C(F)F)cc(C3CC3)nc12 |  | 10.2
CCOC(=O)c1c(C)c(C(=O)N2CCCCCC2)c(C)n1C |  | 2.73
COc1cccc(Cn2c(N)c(C#N)c3nc4ccccc4nc32)c1OC |  | 7.89
COc1ccc(NC(C)=O)cc1S(=O)(=O)Nc1ccc2c(c1)OCCO2 |  | -0.925
Fc1ccccc1COc1ccc(Br)cc1CNCc1cccnc1 |  | 0.917
Cc1nc2cc(-c3cccc(F)c3)nn2c(N2CCN(C(=O)c3ccco3)CC2)c1C |  | 16.2
COc1cc(C#Cc2ccc3cc(CCO)oc(=O)c3c2)cc(OC)c1 |  | 29.7
COc1ccc(C2CC(c3ccc(OC)c(OC)c3)=NN2C(=O)c2ccccc2)cc1 (stereo not given) |  | 28
CC1(c2ccccc2)NC(=O)N(CC(=O)NNC(=O)c2ccccc2F)C1=O (stereo not given) |  | -0.706
